Test results published in PubChem BioAssay (NCATS).
A number with no mark means an inactive call. Inconclusive results are not listed. Calls of active or inactive are those of the source. Calls follow the shape of the dose curve; as a rule, active = well fitted curve in the direction sought with a large enough effect; inconclusive = small, poorly fitted or top-dose-only effect, or another doubt; inactive = no such curve, though single readings can be large; an effect the other way counts as inactive or inconclusive.

Columns and labels:
[1] = target: Cytochrome P450 3A4 (Homo sapiens) (UniProt P08684); assay: qHTS Assay for Inhibitors and Substrates of Cytochrome P450 3A4 (AID 884); also: potency is read from the fitted curve at half-maximal effect; nearly all actives have a fitted effect of over 50% in size
Method in brief: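 Luminescent readout of luciferin produced by CYP3A4 (20 nM) dealkylation of Luciferin-PPXE, 25 uM (its KM). NADPH-driven reaction ran 60 min at RT after 10 min compound preincubation; data scaled to 57 uM ketoconazole as 100% inhibition.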

[2] = target: Cytochrome P450 3A4 (Homo sapiens) (UniProt P08684); assay: qHTS Assay for Activators of Cytochrome P450 3A4 (AID 885); also: nearly all actives have a fitted effect of over 65% in size
Method in brief: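 Activators are scored by enhanced luminescence from CYP3A4 conversion of luciferin-PPXE (25uM, equal to KM) to luciferin, after 60 min at RT with an NADPH-regenerating system.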

[3] = target: Cytochrome P450 2D6 (Homo sapiens) (UniProt P10635); assay: qHTS Assay for Inhibitors and Substrates of Cytochrome P450 2D6 (AID 891); also: nearly all actives have a fitted effect of over 60% in size; also: potency is read from the fitted curve at half-maximal effect
Method in brief: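 Luminescent read-out of luciferin formed by 5 nM human CYP2D6 demethylating 30 uM Luciferin-ME EGE (Km level) over 60 min at room temperature after NADPH regeneration addition. Data normalized to full inhibition by 1.43 uM quinidine.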

[4] = target: Cytochrome P450 2C19 (Homo sapiens) (UniProt P33261); assay: qHTS Assay for Inhibitors and Substrates of Cytochrome P450 2C19 (AID 899); also: nearly all actives have a fitted effect of over 60% in size; also: potency is read from the fitted curve at half-maximal effect
Method in brief: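 Human CYP2C19 (5nM) with Luciferin-H EGE at 10uM (its KM) in 50mM KPO4 was preincubated with compound for 10 min at 37C. NADPH regeneration started a 60 min 37C reaction. Luciferin was read by luminescence, normalized to 57uM ketoconazole.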

Cytochrome P450 2C19 (Homo sapiens), sequence (P33261 whole entry, looked up): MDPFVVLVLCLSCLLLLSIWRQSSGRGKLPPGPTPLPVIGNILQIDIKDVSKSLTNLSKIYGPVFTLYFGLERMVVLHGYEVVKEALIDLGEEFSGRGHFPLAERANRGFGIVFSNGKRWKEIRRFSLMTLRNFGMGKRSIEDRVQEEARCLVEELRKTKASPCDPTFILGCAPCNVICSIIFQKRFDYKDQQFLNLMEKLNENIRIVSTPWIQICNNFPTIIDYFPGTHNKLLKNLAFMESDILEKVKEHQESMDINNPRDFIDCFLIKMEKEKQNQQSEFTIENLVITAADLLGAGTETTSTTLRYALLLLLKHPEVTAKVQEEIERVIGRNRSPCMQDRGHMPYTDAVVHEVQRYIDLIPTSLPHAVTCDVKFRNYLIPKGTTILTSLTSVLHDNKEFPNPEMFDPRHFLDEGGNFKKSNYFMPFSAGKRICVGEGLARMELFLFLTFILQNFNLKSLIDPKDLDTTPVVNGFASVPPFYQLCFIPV
Cytochrome P450 2D6 (Homo sapiens), sequence (P10635 whole entry, looked up): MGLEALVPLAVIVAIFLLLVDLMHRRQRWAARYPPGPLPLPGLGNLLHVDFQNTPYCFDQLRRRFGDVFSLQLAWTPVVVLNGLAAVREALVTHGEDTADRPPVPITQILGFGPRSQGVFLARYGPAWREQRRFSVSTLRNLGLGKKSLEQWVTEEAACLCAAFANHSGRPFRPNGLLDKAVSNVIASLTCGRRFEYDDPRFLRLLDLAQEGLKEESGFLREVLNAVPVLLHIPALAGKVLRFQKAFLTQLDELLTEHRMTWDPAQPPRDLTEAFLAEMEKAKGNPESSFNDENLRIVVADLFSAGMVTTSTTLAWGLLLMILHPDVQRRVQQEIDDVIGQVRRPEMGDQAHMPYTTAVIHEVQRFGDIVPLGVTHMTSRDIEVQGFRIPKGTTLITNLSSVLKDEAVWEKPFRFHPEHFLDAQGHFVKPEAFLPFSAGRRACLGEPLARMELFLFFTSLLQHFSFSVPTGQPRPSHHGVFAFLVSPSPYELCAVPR
Cytochrome P450 3A4 (Homo sapiens), sequence (P08684 whole entry, looked up): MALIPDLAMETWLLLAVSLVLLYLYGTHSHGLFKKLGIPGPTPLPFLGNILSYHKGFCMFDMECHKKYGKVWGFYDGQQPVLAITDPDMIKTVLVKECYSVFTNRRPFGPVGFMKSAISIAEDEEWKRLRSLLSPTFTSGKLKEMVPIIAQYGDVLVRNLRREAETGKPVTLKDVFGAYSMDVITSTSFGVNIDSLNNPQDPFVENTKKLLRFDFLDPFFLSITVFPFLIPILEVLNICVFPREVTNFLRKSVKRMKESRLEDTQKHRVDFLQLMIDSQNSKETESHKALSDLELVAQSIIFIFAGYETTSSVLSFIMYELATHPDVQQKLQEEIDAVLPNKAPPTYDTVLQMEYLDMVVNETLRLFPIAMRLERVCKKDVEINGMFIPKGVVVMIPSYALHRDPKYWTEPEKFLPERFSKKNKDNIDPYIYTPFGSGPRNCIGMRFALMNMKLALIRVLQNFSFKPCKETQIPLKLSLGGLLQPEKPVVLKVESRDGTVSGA

Row | Compound | Potency [1] | Potency [2] | activity change, positive = activation [2] | Potency [3] | Potency [4]
1 | CCC1=C(OC(=O)N(CC)CC)N2C(=O)OC(=NCCOC)[C@]2(Cc2ccccc2)[C@H]2C1=CC[C@H]1C(=O)N(CC(=O)OC)C(=O)[C@H]12 | 6.31 µM (active) | inactive |  |  | 
2 | CCCNC(=O)OC[C@H]1O[C@@H](CCO/N=C2/[C@H]3O[C@@H]3[C@@H](O)[C@H]3[C@H]2CCn2c(=O)n(-c4ccccc4)c(=O)n23)C=C[C@@H]1Oc1ccc(OC)cc1 | 3.16 µM (active) |  | -85.3% [at 11.4 µM] |  | 
3 | COC(=O)[C@@H]1C[C@@]2(O)[C@@H](O)[C@@H](O)[C@@H](O)C[C@H]2N1Cc1cc(OC)cc(OC)c1 | 3.16 µM (active) | inactive |  |  | 
4 | CCC1=C2CC[C@H]3C(=O)N(c4ccccc4)C(=O)[C@H]3[C@H]2[C@@]2(C)C(=NCC3CC3)OC(=O)N2C1=O | 10 µM (active) | inactive |  |  | 
5 | CCC1=C2CC[C@H]3C(=O)N(CC(=O)OC)C(=O)[C@H]3[C@H]2[C@@]2(Cc3ccccc3)C(=NCCOC)OC(=O)N2C1=O | 12.6 µM (active) | inactive |  |  | 
6 | N#Cc1ccc(C23CC4(C2)[C@H](CN(CC2CCCCC2)[C@@H]4c2ccccc2)C3c2ccccc2)cc1 (stereo not given in full) | 15.8 µM (active) | inactive |  |  | 
7 | CC(C)=CCC/C(C)=C/CO/N=C1/C[C@@H](O)[C@@H](O)[C@@H]2[C@@H]3C(=O)N(Cc4ccc5c(c4)OCO5)C(=O)[C@H]3CC[C@@H]12 | 1.58 µM (active) |  | -86.9% [at 11.4 µM] |  | 
8 | CCC1=C(OC(=O)N(CC)CC)N2C(=O)OC(=NCCc3c[nH]c4ccccc34)[C@]2(Cc2ccccc2)[C@H]2C1=CC[C@H]1C(=O)N(CC)C(=O)[C@H]12 | 2 µM (active) | inactive |  |  | 
9 | CCC1=C2CC[C@H]3C(=O)N(CC)C(=O)[C@H]3[C@H]2[C@@]2(Cc3ccccc3)C(=O)N(CCOC)C(=O)N2C1=O | 15.8 µM (active) | inactive |  |  | 
10 | C/C(CCN1CCCCc2nc(C)c(C)cc21)=N\O[C@@H](C)CN1CCCCc2nc(C)c(C)cc21 | 3.98 µM (active) |  | -81.7% [at 11.4 µM] |  | 
11 | CCOC(c1cc(OC)cc([N+](=O)[O-])c1OC)C(C)C(OC)[C@@H](C)/C=C/CC(=O)OC (stereo not given in full) | 3.98 µM (active) |  | -78.6% [at 11.4 µM] | inactive | 
12 | COc1ccc(C#CC2C=CC(Oc3cc(C)cc(C)c3)C(CO)O2)cc1 (stereo not given) | 1.58 µM (active) |  | -94.5% [at 11.4 µM] | 3.98 µM (active) | 0.0631 µM (active)
13 | Nc1ccccc1C(=O)/C=C\c1ccc2c(c1)OCO2 | 3.16 µM (active) |  | -84.3% [at 11.4 µM] | 3.16 µM (active) | 
14 | C=CCC1C=CC(Oc2ccc(F)cc2C)C(CO)O1 (stereo not given) | 3.98 µM (active) |  | -81.3% [at 11.4 µM] | inactive | 0.251 µM (active)
15 | CCc1cc(C(C)=O)c(O)cc1OCCCCCC(C)(C)c1nn[nH]n1 | 10 µM (active) | inactive |  |  | 
16 | COCC#Cc1ccc(C2C(C)CCC3C(=O)N4C(CCC(C)C4c4ccc(C#CCOC)cc4)C(=O)N32)cc1 (stereo not given) | 1.26 µM (active) |  | -65.6% [at 11.4 µM] | inactive | inactive
17 | CO/N=C(/C)CCC(=O)OC[C@@H]1O[C@H](C#Cc2ccccc2)C=C[C@@H]1Oc1ccc(C)cc1 | 3.98 µM (active) |  | -90.5% [at 11.4 µM] | inactive | 
18 | CC(=O)OCC1OC(C#Cc2ccc(C)cc2C)C=CC1OC(C)=O (stereo not given) | 3.16 µM (active) |  | -83.4% [at 11.4 µM] | 3.98 µM (active) | 
19 | CC(=O)OC[C@H]1O[C@@H](O/N=C(\C)CCC(=O)OC[C@@H]2O[C@H](C#Cc3ccccc3)C=C[C@@H]2Oc2ccc(C)cc2)[C@H](OC(C)=O)[C@@H](OC(C)=O)[C@H]1OC(C)=O | 3.16 µM (active) |  | -90.4% [at 11.4 µM] | 3.98 µM (active) | 
20 | C/C(CCC(=O)OC[C@@H]1O[C@H](C#Cc2ccccc2)C=C[C@@H]1Oc1ccc(C)cc1)=N/OC[C@@H](O)COCc1ccco1 | 3.16 µM (active) |  | -90.6% [at 11.4 µM] |  | 
21 | C/C=C/OC(=O)NC(c1ccccc1)[C@]1(C(C)=O)CCOC1=O (stereo not given in full) | 0.0316 µM (active) |  | -81.2% [at 11.4 µM] | inactive | 0.158 µM (active)
